High-throughput results (PubChem)
TDP-43 yeast inh: rescues yeast growth from TDP-43 toxicity; TDP-43 expressing yeast growth rescue, BacTiter-Glo, 24 h; Potency, µM (titrated, usually from 46.1 µM), for the others: top-dose growth rescue (activation), actives largely listed as activators; actives 1.8% (n = 410,000); AID 652104; also: potency is read from the fitted curve at half-maximal effect; % of control where 0% means no effect; nearly all actives have a fitted effect of over 50% in size
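Galactose-induced TDP-43 yeast, OD600=0.02, compound pinned; 24 hr, 30 deg C; BacTiter-Glo luminescence for growth. Inhibitors of TDP-43 toxicity read as activators.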
CCT modulator: changes cytosolic chaperonin activity; activity change, % (test concentration not listed), hits read low; purified chaperonin ATPase assay, HTRF ADP detection, 30 min; actives 0.3% (n = 360,000); in the data active = activity change below about -30%; also: % is scaled to controls: 0 for no effect and ±100 for the full control effect
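First, chaperonin was dispensed at 40 nM or 20 nM final depending on batch activity. Next, compounds were pinned at 76 uM and ATP added at 10 uM. After 30 min at 37 °C, ADP detection reagents ran 30 min at ambient temperature.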
aSyn rescue: rescues yeast growth from alpha-synuclein toxicity; actives 0.14% (n = 370,000); AID 652106; Potency, µM (series often up to 46.1 µM), inactives show top-dose growth rescue (activation), actives largely listed as activators; Yeast expressing alpha-synuclein, growth rescue, BacTiter-Glo, 24 h; also: potency is read from the fitted curve at half-maximal effect; % of control where 0% means no effect; nearly all actives have a fitted effect of over 65% in size
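Rescue of yeast growth: cells expressing toxic alpha-synuclein, induced in galactose at OD600 0.02, incubated with compound 24 h at 30 C. ATP luminescence quantified growth; inhibitors of toxicity appear as activators.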
Mito fusion act: inhibitors of mitochondrial division or activators of mitochondrial fusion. S. cerevisiae fusion-defective mutant growth rescue, CellTiterGlo 48 h. Potency, µM (top dose mostly 46.1 µM), for inactives: at the top dose growth rescue (activation), actives largely listed as activators. actives 0.23% (n = 320,000). AID 485298; also: potency is read from the fitted curve at half-maximal effect; % of control where 0% means no effect; nearly all actives have a fitted effect of over 45% in size
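Temperature-sensitive fusion-defective S. cerevisiae (e.g. fzo1-1, mgm1-5) were grown with compound in YPEG medium (3% ethanol, 3% glycerol) for 48 hours at 37C. Growth rescue was measured as viability by CellTiterGlo luminescence after 10 minutes at ambient.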
pAkt inh: blocks phosphorylation of Akt. Neuro2A IGF-stimulated pAkt S473 HTRF, 20 min; active compounds read low. actives 0.32% (n = 360,000). activity change, % for hits at 50 µM; in the data active = activity change below about -80%; inconclusive = mostly about -51% to -80%; also: % is scaled to controls: 0 for no effect and ±100 for the full control effect
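Neuro2A cells in DMEM with 0.5% FBS, overnight at 37 deg C, given compound at single 50 µM final, then IGF (6 nM final) for 20 min at 37 deg C. Lysed; phospho-Akt Ser473 by HTRF after 24 h, 665/615 ratio.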
Anesthetic bind: binds horse apoferritin like a general anesthetic; apoferritin/1-aminoanthracene competitive binding, fluorescence; Potency, µM (series often up to 77.5 µM), for the others: at the top dose activity change, negative = displacement, most hits filed as inhibitors; actives 0.074% (n = 350,000); P02791; also: potency is read from the fitted curve at half-maximal effect; % is scaled to controls: 0 for no effect and ±100 for the full control effect; nearly all actives have a fitted effect of over 20% in size
Target sequence (P02791 2-175 limits assumed): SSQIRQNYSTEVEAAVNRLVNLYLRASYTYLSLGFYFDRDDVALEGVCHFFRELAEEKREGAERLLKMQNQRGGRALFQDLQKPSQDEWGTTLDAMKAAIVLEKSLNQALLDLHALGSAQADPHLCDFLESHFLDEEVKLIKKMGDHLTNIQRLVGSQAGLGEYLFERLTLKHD
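Concentration-response curves derived by four-parameter Hill fitting of normalized fluorescence, where compounds displaced 1-AMA from 10 uM horse apoferritin following a brief 10 min room-temperature incubation; propofol titration acted as positive control.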
An asterisk follows results filed as active; [ ] = another dose, or the depositor's remark. Sampled rows, rich in hits. Any-hit rate of the full collection: about 2.5%. Unless noted, calls follow the shape of the dose curve; as a rule, active = well fitted curve in the direction sought with a large enough effect; inconclusive = small, poorly fitted or top-dose-only effect, or another doubt; inactive = no such curve, though single readings can be large; an effect the other way counts as inactive or inconclusive.

Results for C=C1CCN(Cc2ccccc2)S(=O)(=O)c2ccccc21 ?
TDP-43 yeast inh: -12%; CCT modulator: -3; aSyn rescue: 22µM*; Mito fusion act: -38%; pAkt inh: inactive; Anesthetic bind: 6%

Results for Cc1cc2ccccc2n1CCNC(=O)c1cccc(Br)c1 ?
TDP-43 yeast inh: inconclusive; Anesthetic bind: -14%

Results for O=C(O)CCc1ccc(-c2ccc(Br)cc2)o1 ?
TDP-43 yeast inh: 3.2µM*; CCT modulator: -1; aSyn rescue: -44%; Mito fusion act: 5%; pAkt inh: inactive; Anesthetic bind: -21%

Results for CC(O/N=C(\N)c1ccccc1)C(=O)Nc1cccc(C(F)(F)F)c1 (stereo not drawn) ?
TDP-43 yeast inh: 13µM*; CCT modulator: -5; aSyn rescue: -8%; pAkt inh: inactive

How did CCOC(=O)c1c(C(C)(C)C)oc2ccc(O)cc12 do in these assays?
TDP-43 yeast inh: 18µM*; CCT modulator: -1; aSyn rescue: 10%; Mito fusion act: 4%; pAkt inh: inactive; Anesthetic bind: inconclusive

What do the screens show for `CC1(C)CC(=O)C2=C(C1)NC(Nc1nc3ccccc3o1)=NC2c1ccccc1` (stereo not drawn)?
aSyn rescue: -1%

How did S=c1[nH]c(=S)c2[nH]cnc2[nH]1 do in these assays?
aSyn rescue: -1%

Results for O=C(COc1ccccc1F)Nc1ccccc1OCc1cc(=O)n2ccccc2n1 ?
TDP-43 yeast inh: 0%; Anesthetic bind: 3%

Results for CCCc1cc(C(=O)Nc2ccc(C(=O)c3ccccc3)cc2)n(C)n1 ?
TDP-43 yeast inh: 25µM*; CCT modulator: 2; aSyn rescue: -8%; Mito fusion act: 9%; pAkt inh: inactive; Anesthetic bind: inconclusive

How did O=C(Nc1ccc2c(c1)OCCO2)C(c1ccncc1)n1c(=O)c(-c2cc3ccccc3[nH]2)nc2ccccc21 (stereo not drawn) do in these assays?
TDP-43 yeast inh: 28µM*; aSyn rescue: -7%; pAkt inh: inactive

Results for Cc1n[nH]c(C)c1S(=O)(=O)N1CCCC(C(=O)N2CCN(c3ccc(Cl)cc3)CC2)C1 (stereo not drawn) ?
TDP-43 yeast inh: -12%; CCT modulator: 1; aSyn rescue: 0%; Mito fusion act: 0%; pAkt inh: inactive; Anesthetic bind: inconclusive

What do the screens show for `COCc1nnc(NC(=O)c2ccc(S(=O)(=O)N3CCCc4ccccc43)cc2)o1`?
TDP-43 yeast inh: inconclusive; CCT modulator: 2; aSyn rescue: inconclusive; Mito fusion act: 4%; pAkt inh: inactive; Anesthetic bind: -8%

Results for COc1ccc(C2=CC(=O)CC(c3ccc(OC)cc3)C2)cc1 (stereo not drawn) ?
TDP-43 yeast inh: 25µM*; CCT modulator: -1; aSyn rescue: 14%; Mito fusion act: inconclusive; pAkt inh: inactive; Anesthetic bind: inconclusive

Results for O=C(Cc1ccccc1)N(Cc1cccnc1)c1nc2c(Cl)cccc2s1 ?
TDP-43 yeast inh: 20µM*; Anesthetic bind: 7%

How did N#Cc1ccc(NC(=S)/N=C(\N)c2ccccc2)cc1 do in these assays?
TDP-43 yeast inh: 11µM*; CCT modulator: 0; aSyn rescue: -21%; pAkt inh: inactive

What do the screens show for `COc1cccc2c1cc1c(=O)n(CC(=O)N3CCN(c4cccc(C(F)(F)F)c4)CC3)nc(C)n12`?
TDP-43 yeast inh: -10%; Anesthetic bind: 0%

How did Cn1c(/C(C#N)=N/O)nc2ccccc21 do in these assays?
TDP-43 yeast inh: 13%; CCT modulator: 0; aSyn rescue: -1%; Mito fusion act: -2%; pAkt inh: inactive; Anesthetic bind: -2%

How did CN(Cc1cccs1)c1ncnc2sccc12 do in these assays?
TDP-43 yeast inh: 13µM*; CCT modulator: 1; aSyn rescue: 11%; Mito fusion act: -10%; pAkt inh: inactive; Anesthetic bind: -6%

How did C[C@@H]1Cc2[nH][nH]c(=O)c2[C@H](c2ccc(Cl)cc2)O1 do in these assays?
TDP-43 yeast inh: 29%; CCT modulator: -2; aSyn rescue: 0%; pAkt inh: inactive

How did CN1CCN(c2oc(-c3ccc(OCc4ccc(Cl)cc4)cc3)nc2C#N)CC1 do in these assays?
aSyn rescue: 3%

How did COc1ccc(-n2cnnc2)cc1 do in these assays?
TDP-43 yeast inh: -4%; CCT modulator: 2; aSyn rescue: -9%; Mito fusion act: -1%; pAkt inh: -123%*; Anesthetic bind: -3%

What do the screens show for `COc1ccc(-c2nn3c(-c4cc(-c5ccccc5)n[nH]4)nnc3s2)cc1`?
aSyn rescue: 2%

How did O=S(=O)(c1ccc2ccccc2c1)N1CCN(c2nc(-c3ccccc3)nc3ccccc23)CC1 do in these assays?
aSyn rescue: 0%

What do the screens show for `Cc1nc2scc(C)n2c(=O)c1S(=O)(=O)Nc1ccc(N2CCN(S(C)(=O)=O)CC2)cc1`?
TDP-43 yeast inh: 16µM*; CCT modulator: 1; aSyn rescue: inconclusive; Mito fusion act: -46%; pAkt inh: inactive; Anesthetic bind: inconclusive

How did Cc1cccc(N2CCN(S(=O)(=O)c3ccc4c(c3)NC(=O)C(C)S4)CC2)c1C (stereo not drawn) do in these assays?
TDP-43 yeast inh: inconclusive; CCT modulator: 0; aSyn rescue: -4%; Mito fusion act: 11µM*; pAkt inh: inactive; Anesthetic bind: -13%

What do the screens show for `Cc1ccc2nc(-c3ccc(NS(=O)(=O)c4ccc(F)c(F)c4)cc3)sc2c1`?
TDP-43 yeast inh: 25µM*; CCT modulator: -3; aSyn rescue: -27%; Mito fusion act: -32%; pAkt inh: inactive; Anesthetic bind: 0%

What do the screens show for `Cc1cc(NC(=O)CS(=O)(=O)c2ccc(Cl)cc2)no1`?
TDP-43 yeast inh: 11%; CCT modulator: -87*; aSyn rescue: 0%; Mito fusion act: -14%; Anesthetic bind: -1%

What do the screens show for `Cc1ccccc1NC(=O)CSc1nc(N)c(C#N)c(-c2cccs2)c1C#N`?
TDP-43 yeast inh: 6%; CCT modulator: -1; aSyn rescue: -1%; Mito fusion act: 1%; pAkt inh: -101%*; Anesthetic bind: -16%

What do the screens show for `N/C(=N\OC(=O)c1ccccc1)c1ccccn1`?
TDP-43 yeast inh: -20%[0.397 µM]; CCT modulator: 1; aSyn rescue: -34%; Mito fusion act: 20%; pAkt inh: inactive; Anesthetic bind: -10%

Results for Nc1ccc(C(Cc2ccnc3ccccc23)Cc2ccnc3ccccc23)cc1 ?
aSyn rescue: 2%

What do the screens show for `COc1ccc(Cl)cc1NC(=O)N1CCC(CN2CCc3ccccc3C2)CC1`?
TDP-43 yeast inh: 6%; Anesthetic bind: -2%
